Measured values published in PubChem BioAssay AID720513 (Broad Institute, 2013).
About 480 (23%) of roughly 2,100 compounds were called active. Not shown: some 5% with an inconclusive outcome.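 How the source made its calls: active means fitted curve reaches 40% activation at or below the top valid concentration, in every replicate test; inconclusive means replicate tests disagree on the call; inactive means the rest, including activity in the opposite direction.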 Not all results are given here. Potency and affinity values are given separately.

experiment: activators raising PGC1a acetylation in cells, dose response, cell-based, cherry-picked samples, set 6 (AID 720513); settings: U2OS PGC1a acetylation AlphaLISA, overnight, 0 = neutral, -100 = inhibitor control; series mostly up to 19.5 µM;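 further: cells made to overexpress flag tagged PGC1a plus GCN5 acetyltransferase by viral infection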

outcome, inactive:
O=C(Cc1cccc(NC(=O)C2CCCN(C(=O)c3ccccc3)C2)c1)Nc1cccc(C(=O)N2CCOCC2)c1 (stereo unspecified), CCn1cnc2cc(NCc3ccc(N(C)C)cc3)ccc21, O=C(Cc1cccc(NC(=O)C2CCN(C(=O)c3ccccc3)CC2)c1)Nc1cccc(C(=O)N2CCCCC2)c1, COc1ccc(C(=O)Nc2cc(Cl)ccc2-n2cncn2)c(OC)c1OC, Cc1noc(/C=C/N(C)C)c1S(=O)(=O)N(C)CC(=O)NC1CCCCC1, CCC(=O)N1C[C@H](C)[C@H](OC)CN(C)C(=O)c2cc(NC(=O)c3cnccn3)ccc2OC[C@@H]1C, Cc1nc2ncnn2c(C)c1CCC(=O)N1CCN(c2ccccn2)CC1, O=C(c1ccccc1-c1ccccc1)N1CCN(c2ccccn2)CC1, COc1cccc(CNC(=O)C(=O)NCCC2CCCCN2S(=O)(=O)c2ccc(C)cc2)c1 (stereo unspecified), COc1ccc(CCNC(=O)C2CCN(C(=O)c3ccc(F)cc3)CC2)cc1OC, Cc1ccc(S(=O)(=O)N2CCCC2CNC(=O)c2ccc(F)c(F)c2)cc1 (stereo unspecified), COc1ccc2nc(N3CCCC(C(=O)NCCCN4CCN(C)CC4)C3)sc2c1 (stereo unspecified), Nc1cc2ccncc2c2ccccc12, Cc1cc(Sc2nnc(N)s2)c2ccccc2n1, O=c1c2cccnc2n(-c2ccccc2)n1Cc1ccc(Cl)cc1, O=C(Nc1ccc(-c2cn3c(n2)SCC3)cc1)c1ccc2ccccc2n1, CCN(CC(=O)Nc1ccccc1OC)C(=O)C1CCC1, COc1ccc(C(=O)Nc2cccc(NC(=O)c3ccc(OC)c(OC)c3)n2)cc1OC, CCc1c(C(=O)NC2CCCCC2)[nH]c(C)c1C(C)=O, CCn1c(C(=O)NC2CCC(C)CC2)cc2sccc21 (stereo unspecified), CN(Cc1c(F)cccc1Cl)c1nnnn1-c1ccccc1, CN(Cc1c(F)cccc1Cl)C(=O)CNC(=O)c1sc2ccccc2c1Cl, CN(c1cc2c(c3c1ccn3C)C1CCC2C1)C1CCCCC1 (stereo unspecified), CCN(CC)CCNc1nc(-c2ccc(OC)cc2)c(-c2ccc(OC)cc2)s1, CCCCNC(=O)C1CCN(Cc2ccccn2)CC1, CC1(Cc2cc(Cl)ccc2C(F)(F)F)C(=O)Nc2ccc(S(=O)(=O)NC3CCCCC3)cc21 (stereo unspecified), O=S(=O)(/C(=C\c1ccc(C(F)(F)F)cc1)c1nc2ccccc2[nH]1)c1ccccc1, N#C/C(=C(/O)c1cc2ccccc2o1)c1nc2ccccc2s1, CC(=O)Nc1cc(OC(C)=O)c2nonc2c1OC(C)=O, Cc1ccccc1CSc1nnc(-c2ccco2)n1Cc1ccco1, COCC(=O)Nc1ccc2c(c1)OC[C@@H](C)N(CCc1ccccc1)C[C@H](C)[C@@H](OC)CN(C)C2=O, Cc1cccc(-n2c(=O)cc(N3CCN(c4ccc(F)cc4)CC3)[nH]c2=O)c1, CC(C)c1nnc(NC(=O)CCS(=O)(=O)c2nc(-c3cccs3)cc(C(F)(F)F)n2)s1, COC(=O)c1ccc(CSc2nc3c(cnn3-c3ccc(Cl)cc3)c(=O)[nH]2)o1, O=C(NCc1ccc2c(c1)OCO2)C1CCN(S(=O)(=O)c2cccs2)CC1, CC(=O)N1CCN(S(=O)(=O)c2cccc(C(=O)Nc3ccc4c(c3)OCO4)c2)CC1, Cc1cc(C)n(-c2nc(O)cc(=O)[nH]2)n1, C[C@H]1CN([C@@H](C)CO)C(=O)CCCn2nncc2CO[C@@H]1CN(C)C(=O)Nc1ccccc1, O=C(Cc1ccc(Cl)cc1)Nc1ncccn1, NS(=O)(=O)c1cccc(NC(=O)CSc2ccccn2)c1, CC(C)OC(=O)c1c(F)c(F)c(N2CCOCC2)c(F)c1F, Cc1noc(C)c1S(=O)(=O)N(C)C[C@H]1Oc2ccc(NC(=O)Nc3ccccc3)cc2CC(=O)N([C@H](C)CO)C[C@H]1C, CCC(CC)NC(=O)Cc1ccc(S(=O)(=O)N2CCOCC2)s1, O=S(=O)(c1ccc(Br)s1)N1CCN(Cc2ccc3c(c2)OCO3)CC1, Cc1cccnc1C(NC(=O)C1CCN(Cc2cn(C)c3ccccc23)CC1)c1ccc(Cl)cc1 (stereo unspecified), Cc1c(/C(O)=C2\C(=O)C(=O)N(CCCN(C)C)C2c2ccccc2)cnn1-c1ccccc1 (stereo unspecified), CC1CN(c2oc(-c3cccs3)nc2C#N)CC(C)O1 (stereo unspecified), COc1ccc(C2=NOC(C(=O)Nc3cccnc3)C2)cc1 (stereo unspecified), Cc1ccc(CNC(=O)c2ccc(CS(=O)(=O)c3ccccc3)o2)cc1, O=C(c1cccc(F)c1)N1CCN(C(=O)c2cc(-c3ccc(Cl)cc3Cl)on2)CC1, C[C@H](CO)N1C[C@H](C)[C@@H](CN(C)CC2CCOCC2)Oc2ncc(Br)cc2C1=O, O=c1c(Cl)c(NCCCO)cnn1-c1nc2ccccc2[nH]1, COc1ccc(C(=O)Sc2nncc3ccccc23)cc1, CC(=O)Nc1ccc(Oc2sc(C(=O)c3ccccc3)c(N)c2C#N)cc1, COc1ccc(Nc2ccnc3ccccc23)cc1, c1ccc(CNc2ncnc3nc[nH]c23)cc1, Brc1ccc2ncnc(NCc3ccccc3)c2c1, COc1ccc(NC(=O)CN(C)C(=O)CCNC(=O)c2ccccc2OC)cc1, Nc1nn(-c2ccccc2)nc1C(=O)OCc1ccccc1, N#Cc1c(-c2cccc(Br)c2)cc(-c2ccco2)[nH]c1=O, COCc1ccc(CN2CCC(n3nccc3NC(=O)c3ccc4c(c3)OCO4)CC2)o1, CSCC(=O)N1CCCC(CO)(Cc2ccccc2C)C1 (stereo unspecified), CO[C@H]1CN(C)C(=O)c2cc(NS(C)(=O)=O)ccc2OC[C@H](C)N(C(=O)NC(C)C)C[C@@H]1C, O=c1[nH]nc(-c2ccc(NCCCO)c([N+](=O)[O-])c2)c2ccccc12, O=C(/C=C/c1ccc(N2CCCCC2)c([N+](=O)[O-])c1)c1ccc(O)cc1, Cc1ccc(NC(=O)C2C(c3ccccc3)C2(Cl)Cl)c(C)c1 (stereo unspecified), Cc1ccc(Nc2nc(C)cc(C)c2C(N)=O)c(C)c1, CCOc1ccc2nnc(-c3ccc(Br)cc3)n2n1, CS(=O)(=O)Nc1ccc2c(c1)[C@@H]1C[C@H](CC(=O)N3CCc4ccccc4C3)O[C@@H](CO)[C@@H]1O2, Nc1ncc([N+](=O)[O-])c(N2CCCCCC2)n1, CCNC(=O)NC(=O)COc1ccccc1C#N, O=C1c2ccccc2-[n+]2ccc3c([nH]c4ccccc43)c21, Cc1[nH]c(=O)[nH]c(=O)c1S(=O)(=O)Nc1ccc(F)c(Cl)c1, CCc1ccc(NC(=O)CSc2nnc(-c3cnccn3)n2Cc2ccco2)cc1, CCn1c(SCC(=O)Nc2ccc(OC)c(OC)c2)nnc1-c1cccs1, COCC(=O)OCC(=O)Nc1cc(C(C)(C)C)nn1-c1ccccc1, CN1[C@@H]2CC(OC(=O)[C@H](CO)c3ccccc3)C[C@H]1[C@@H]1O[C@@H]12 (stereo partly specified), CCOC(=O)C1CN(S(=O)(=O)c2ccccc2)c2cc(S(=O)(=O)CC)ccc2O1 (stereo unspecified), CCOC(=O)C1CN(S(=O)(=O)c2ccc(C)cc2)c2cc(S(=O)(=O)CC)ccc2O1 (stereo unspecified), Cc1cc2nc(/C=C/c3cccnc3)[nH]c2cc1C, COc1ccc(C2c3[nH]c4ccccc4c3C[C@H]3C(=O)N(c4ccccc4C(=O)N4CCC[C@@H]4C(=O)O)C(=O)N23)cc1 (stereo partly specified), O=C(CCC1CCN(Cc2ccccc2Cl)CC1)NC1CC1, CC(=O)NC1CCN(CC(=O)Nc2nccs2)CC1, Cc1ccccc1Oc1cc(-n2ncc(Cl)c(Cl)c2=O)ncn1, CC(C)(C)NC(=O)Cn1nnc(-c2ccccc2NC(=O)c2ccco2)n1, O=C(Cc1ccccc1)Nc1ccc(Cl)cn1, Cc1noc(C)c1NC(=O)Nc1ccc2c(c1)C(=O)N([C@@H](C)CO)C[C@@H](C)[C@@H](CN(C)CC1CCCCC1)OCCCC[C@H](C)O2, COc1cc(CN2CCN(Cc3ccccc3C(F)(F)F)CC2)cc(OC)c1OC, COc1ccccc1CN1C[C@@H]2C[C@@H](c3cccc(C)n3)N3CCC[C@@]23C1=O, Cc1nc(C(C)N(C)Cc2nc(-c3ccc4c(c3)OCO4)no2)c(C)s1 (stereo unspecified), CC(NC(=O)Nc1cccnc1)(C(F)(F)F)C(F)(F)F, CC(=O)c1cccc(NC(=O)Nc2cccnc2)c1, C#CC(CC)(CC)NC(=O)c1ccc(Br)s1, COc1ccccc1C#Cc1ccc2c(c1)O[C@@H](CN(C)Cc1cccnc1)[C@H](C)CN([C@H](C)CO)S2(=O)=O, OC(c1cc(C(F)(F)F)nc2c(C(F)(F)F)cccc12)C1CCCCN1 (stereo unspecified), Cc1ccc(-c2cnc3c(c2)C(=O)N([C@H](C)CO)C[C@H](C)[C@@H](CN(C)C)O3)cc1, C[C@@H](C(=O)Nc1cc(C(F)(F)F)ccc1N1CCOCC1)N1C(=O)C2CC=CCC2C1=O (stereo partly specified), C[C@@H]1CCCCO[C@H](CN(C)Cc2ccc(Cl)c(Cl)c2)[C@H](C)CN([C@@H](C)CO)C(=O)c2cc(NC(=O)Nc3ccc(F)cc3)ccc2O1, CCCCn1c(SCC(=O)NCc2ccc3c(c2)OCO3)nnc1C(CC)N(C)C (stereo unspecified), COc1cc2cc(C)c3nnc(SCC(=O)Nc4cc(C)on4)n3c2cc1OC, Cc1nc2ccccn2c1C(=O)/C=C/c1ccc(F)cc1
